FBA Mtb inh – Mtb FBA enzyme inhibitors, primary screen, biochemical, fluorescence, strain H37Rv. Fructose-bisphosphate aldolase (Mycobacterium tuberculosis (strain ATCC 25618 / H37Rv)), …. purified M. tuberculosis FBA, fluorescence read-out. inhibition, % at 1 µM. actives 2.3% (n = 360,000); in the data active = inhibition above about 27%
Target sequence (P9WQA3 whole entry, looked up): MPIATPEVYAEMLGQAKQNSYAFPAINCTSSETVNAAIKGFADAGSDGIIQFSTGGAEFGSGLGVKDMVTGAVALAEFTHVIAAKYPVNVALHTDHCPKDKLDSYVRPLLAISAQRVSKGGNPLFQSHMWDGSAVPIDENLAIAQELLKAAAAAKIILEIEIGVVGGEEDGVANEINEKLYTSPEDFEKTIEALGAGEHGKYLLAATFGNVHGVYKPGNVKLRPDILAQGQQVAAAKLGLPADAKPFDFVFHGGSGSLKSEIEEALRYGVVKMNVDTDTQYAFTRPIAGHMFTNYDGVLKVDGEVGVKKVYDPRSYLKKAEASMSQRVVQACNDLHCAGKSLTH
MazEF act – activators of E. coli MazEF toxin-antitoxin RNase, primary screen, biochemical, fluorescence, uHTS | activation, % at 20 µM | AID 504720, 2011 | FAM/BHQ RNA-DNA oligo cleavage fluorescence, 5 h | Endoribonuclease toxin MazF (Escherichia coli (strain K12)), P0AE70 | actives 0.32% (n = 350,000); in the data active = activation above about 50%
Target sequence (P0AE70 whole entry, looked up): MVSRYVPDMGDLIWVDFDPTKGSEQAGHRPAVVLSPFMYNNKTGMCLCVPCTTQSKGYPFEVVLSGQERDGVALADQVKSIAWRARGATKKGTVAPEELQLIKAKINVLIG
CCHF vOTU inh-1 – CCHFV vOTU protease inhibitors, primary screen, biochemical, Pep-AMC substrate, fluorescence; Crimean-Congo hemorrhagic fever virus L polyprotein viral ovarian tumor (vOTU) protease …; inhibition, % at 11.5 µM; actives 0.55% (n = 370,000); AID 651958, 2012
Mtb bLac sens – beta-lactam sensitization of Mtb H37Rv, H37Rv; inhibition, % at 25 µM; actives 0.27% (n = 330,000); M. tuberculosis H37Rv growth with meropenem, percent inhibition; AID 434955, 2010; call rule not given here;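 note: growth measured after seven days incubation then overnight dye step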
GDH-TPI counter – GDH-TPI coupling enzyme inhibitors, primary screen, artefact control for M. tuberculosis FBA inhibitor project, biochemical, absorbance, full deck. GDH-TPI coupled enzyme counterscreen, NADH absorbance. inhibition, % at 4.8 µM. actives 1.2% (n = 360,000). AID 588335, 2011
CCHF vOTU inh-2 – CCHFV vOTU protease inhibitors, confirmation, biochemical, Pep-AMC substrate, fluorescence | shares compounds with CCHF vOTU inh-1 | Recombinant CCHFV vOTU | inhibition, % at 11.5 µM | actives 17% (n = 1,900) | AID 686976, 2013
Each line names hits and unclear results; the compound was inactive in the other large screens (follow-up assays come after a bar, where shown). Compounds with a hit are over-represented: about 4% of the library has one in this group of screens. Cut-off read from the data, not from the text of the source, unless noted: active = inhibition above about 30%; inactive = the rest.

Cc1nnc(N/N=C/c2ccc(Br)cc2)n1N	CCHF vOTU inh-1 94 | CCHF vOTU inh-2 inactive
O=c1[nH]c(/C=C/c2cccc([N+](=O)[O-])c2)c([N+](=O)[O-])c(=O)[nH]1	none
CC1(Cc2ccccc2OC(F)(F)F)C(=O)Nc2cc(-c3ccccc3Cl)ccc21 (stereo not given)	none (no result: MazEF act, Mtb bLac sens)
COc1cc(COC(=O)Oc2ccc(CNC(C)=O)cc2OC)c([N+](=O)[O-])cc1OC	CCHF vOTU inh-1 31.3 | CCHF vOTU inh-2 inactive
O=C(O)c1ccc(N/N=C/c2ccc(-c3ccc(Br)cc3)o2)cc1	CCHF vOTU inh-1 33 | CCHF vOTU inh-2 inactive
CCOc1ccc(Br)cc1S(=O)(=O)Nc1cccc(S(=O)(=O)Nc2ccccc2C(=O)O)c1	CCHF vOTU inh-1 30 | CCHF vOTU inh-2 inactive
COc1ccc(NC(=O)CCC(=O)Nc2ccc3nc(N4CCOCC4)cc(C)c3c2)c(OC)c1	none
Cc1ccc(NC(=O)C2CCN(c3nnc(-n4cccc4)s3)CC2)cc1C	none (no result: FBA Mtb inh, MazEF act, Mtb bLac sens, GDH-TPI counter)
CCOC(=S)NC(=O)c1sc2ccccc2c1Cl	CCHF vOTU inh-1 33.9 | CCHF vOTU inh-2 inactive
CCc1nnc(N/N=C/c2ccccc2Cl)n1N	CCHF vOTU inh-1 84 | CCHF vOTU inh-2 inactive
O=C1C(=C(I)I)c2ccccc2-c2ccccc21	CCHF vOTU inh-1 95.1 (no result: Mtb bLac sens) | CCHF vOTU inh-2 55.1
COc1cc(C(=O)O[C@H]2CC(C)=CC[C@@]3(C)CC[C@@](O)(C(C)C)[C@H]23)ccc1O	CCHF vOTU inh-1 38 | CCHF vOTU inh-2 inactive
Cc1cc(=O)oc2cc(NC(=O)c3cccc(F)c3)ccc12	none
CC1(Cc2ccccc2OC(F)(F)F)C(=O)Nc2ccc(OC(F)(F)F)cc21 (stereo not given)	CCHF vOTU inh-1 33 (no result: MazEF act, Mtb bLac sens) | CCHF vOTU inh-2 inactive
CCN(CC)C(=O)CC[C@@H]1CC[C@]2(CCCN(Cc3cccs3)C2)O1	none (no result: FBA Mtb inh, MazEF act, Mtb bLac sens, GDH-TPI counter)
COC(=O)CSc1[nH]c2ccc(Br)cc2c1[N+](=O)[O-]	CCHF vOTU inh-1 33.4 | CCHF vOTU inh-2 inactive
O=C(CN1C(=O)C2(OCCCO2)c2ccccc21)NCc1ccc2ccccc2c1	none (no result: FBA Mtb inh, MazEF act, Mtb bLac sens, GDH-TPI counter)
O=C(Nc1nc(Cc2ccccc2)c(-c2ccccc2)n1Cc1ccccc1)c1ccccc1	none (no result: FBA Mtb inh, MazEF act, Mtb bLac sens, GDH-TPI counter)
COc1cccc(C2=Nc3cccc4cccc(c34)N2)c1	CCHF vOTU inh-1 30 | CCHF vOTU inh-2 inactive
O=C(O)CC(NC(=O)C1c2ccccc2Oc2ccccc21)c1ccc(OC2CCCC2)cc1 (stereo not given)	CCHF vOTU inh-1 32.9 | CCHF vOTU inh-2 inactive
C#CCNC(=O)C[C@H]1C[C@@]2(C(=O)OC)C(=C[C@H](C(C)(C)C)O[C@@H]2C)N(Cc2ccco2)C1=O	none (no result: FBA Mtb inh, MazEF act, Mtb bLac sens, GDH-TPI counter)
CC(C)(C)N(Cc1cn(Cc2ccccc2)nn1)S(=O)(=O)c1ccc(F)cc1Br	none (no result: FBA Mtb inh, MazEF act, Mtb bLac sens, GDH-TPI counter)
O[C@H](COc1cccc(Cl)c1)CN1CCC(C(O)(c2ccccc2)c2ccccc2)CC1	none (no result: FBA Mtb inh, MazEF act, Mtb bLac sens, GDH-TPI counter)
NC1=C(Br)C(=O)c2ccccc2C1=O	CCHF vOTU inh-1 90.6 | CCHF vOTU inh-2 98.6
Cc1c(NS(=O)(=O)c2cccs2)cccc1-c1nc2cccnc2s1	none
CCCCCCCCCCCCCCCC[N+](C)(C)Cc1ccc(F)cc1	CCHF vOTU inh-1 56 (no result: Mtb bLac sens) | CCHF vOTU inh-2 57
CC1=C(C(=O)N(C)C)CC(CC(=O)NCc2cccc3ccccc23)C(=O)N1CCCN1CCCC1=O (stereo not given)	CCHF vOTU inh-1 36 (no result: Mtb bLac sens) | CCHF vOTU inh-2 inactive
Cc1cc2c(cc1C)C(=O)C(Br)=C(N)C2=O	CCHF vOTU inh-1 78.0 (no result: Mtb bLac sens) | CCHF vOTU inh-2 57.5
C=CCOC(=O)N1CCC(NS(=O)(=O)c2ccc3c(c2)CCN3C(C)=O)CC1	none (no result: FBA Mtb inh, MazEF act, Mtb bLac sens, GDH-TPI counter)
CCN1Cc2nnn(Cc3ccccc3)c2-c2cc(N3CCCC3)ccc2S1(=O)=O	none (no result: FBA Mtb inh, MazEF act, Mtb bLac sens, GDH-TPI counter)
COc1ccc(N(C)S(=O)(=O)c2cccc(C(=O)Nc3nc(C)c(C(C)=O)s3)c2)cc1	CCHF vOTU inh-1 35.2 | CCHF vOTU inh-2 inactive
CC(=O)c1cccc(NC(=O)C2(C)Cc3c(-c4cccc(C(F)(F)F)c4)ccnc3O2)c1 (stereo not given)	CCHF vOTU inh-1 33.3 (no result: MazEF act, Mtb bLac sens) | CCHF vOTU inh-2 inactive
O=C(COc1ccc2ccccc2c1)Nc1cccc(C(=O)Nc2ccccc2C(=O)O)c1	CCHF vOTU inh-1 34 | CCHF vOTU inh-2 inactive
CCCNC(=O)c1c(N)n(Cc2ccco2)c2nc3ccccc3nc12	none (no result: FBA Mtb inh, CCHF vOTU inh-1, GDH-TPI counter)
COc1cccc(/C=N/Nc2nnc(C)n2N)c1OCc1ccccc1Cl	CCHF vOTU inh-1 75 | CCHF vOTU inh-2 inactive
Cc1cc(OC(C)C(=O)NCc2cccnc2)c2c(C)c(C)c(=O)oc2c1 (stereo not given)	none
COCCCn1c(=O)c2ccccc2n(CC(=O)NCCC2=CCCCC2)c1=O	none
CN(C(=O)CNC(=O)c1ccccc1OCC(=O)Nc1ccc(Br)cc1)c1ccccc1	none (no result: FBA Mtb inh, MazEF act, Mtb bLac sens, GDH-TPI counter)
CCOc1ccc(/C=N/n2c(-c3n[nH]c4c3CCC4)n[nH]c2=S)cc1	none (no result: FBA Mtb inh, MazEF act, Mtb bLac sens, GDH-TPI counter)
CC(=O)Nc1cnc(-c2ccc3c(c2)OCO3)cn1	none (no result: MazEF act, Mtb bLac sens)
CCN1CCCCC(NC(=O)c2cc(OC)c(OC)c(OC)c2)C1=O (stereo not given)	none (no result: FBA Mtb inh, MazEF act, Mtb bLac sens, GDH-TPI counter)
C=CCOC(=O)c1cc(-c2ccc(/C=C3\C(=O)NC(=O)C(C#N)=C3C)o2)ccc1Cl	CCHF vOTU inh-1 33, GDH-TPI counter 34 (no result: Mtb bLac sens) | CCHF vOTU inh-2 inactive
COC(=O)C(C(=O)OC)=C(/C=C/C=C/N(C)C)N(C)C	none
Cc1nn(-c2ccccc2)c2c1C(O)CC(C)(C)C2 (stereo not given)	none
CCN(CC)C(=O)Cn1nc(-c2ccncc2)nc1SCC(=O)Nc1ccc(OC)cc1	none
CCC(=O)NC(=S)Nc1ccc2oc(-c3ccc(OC)cc3)nc2c1	none
CC(=O)c1cccc(-c2ccnc3c2CC(C(=O)Nc2cccc(C(F)(F)F)c2)O3)c1 (stereo not given)	CCHF vOTU inh-1 33.1 (no result: MazEF act, Mtb bLac sens) | CCHF vOTU inh-2 inactive
CCCCC[C@@H](C)N1C[C@@H](COCc2ccccc2)Oc2cc(N3CCC[C@@H]3CO)ccc2S1(=O)=O	CCHF vOTU inh-1 34.6 (no result: FBA Mtb inh, MazEF act, Mtb bLac sens, GDH-TPI counter) | CCHF vOTU inh-2 inactive
Cc1c(C)n(Cc2ccc(-c3ccccc3C(=O)O)cc2)c2ccc(C(=O)N[C@@H](C)c3ccc(Br)cc3)cc12	CCHF vOTU inh-1 32.8 (no result: FBA Mtb inh, MazEF act, Mtb bLac sens, GDH-TPI counter) | CCHF vOTU inh-2 inactive
COc1cc(/C=N/NC(=O)Cc2ccccc2)ccc1Oc1ccc([N+](=O)[O-])cc1[N+](=O)[O-]	none
Cc1cc(C(=O)O[C@H]2CCC[C@@]3(C(=O)N(Cc4ccccc4)c4ccccc43)[C@H]2NC(=O)CCc2ccccc2)no1	none (no result: FBA Mtb inh, MazEF act, Mtb bLac sens, GDH-TPI counter)
COc1cc(NS(=O)(=O)c2ccc(Nc3nc(-c4ccccc4)cs3)cc2)nc(OC)n1	CCHF vOTU inh-1 36 | CCHF vOTU inh-2 inactive

Bioassay records (PubChem)
